Experimental data: PubChem BioAssay (EPA / NIEHS)
Inconclusive results are not listed. Active and inactive are the calls of the source. How the source made its calls: active means hit-call score of the fitted dose curve at least 0.9, where 1 is the maximum; inconclusive means response in the unintended direction; inactive means score below 0.9.

Assays:
[1] = TOX21_p53_BLA_p2_viability: Viability Assessment in the Tox21 HCT-116 p53 Agonism Beta-lactamase Assay, Phase 2 (AID 2283591);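 further: compound exposure lasted 16 h at 37 °C; actives lower the ATP signal meaning cytotoxicity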
Outline: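 Cytotoxicity readout: CellTiter-Glo ATP luminescence, 30 min at room temperature, after the beta-lactamase read. Cells were HCT116 exposed 16 h at 37C to compounds pin-transferred at 217-fold dilution from DMSO stocks.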

[2] = TOX21_p53_BLA_p3_viability: Viability Assessment in the Tox21 HCT-116 p53 Agonism Beta-lactamase Assay, Phase 3 (AID 2283593);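 further: cells exposed to compound for 16 h before reading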
Outline: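 Cellular ATP was quantified by CellTiter-Glo luminescence, read after 30 min at room temperature. Beforehand, HCT116 cells (4000/well) received compound 5 h post-seeding, 217-fold diluted from DMSO, then incubated 16 h at 37C.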

[3] = biological target: Cellular tumor antigen p53 (Homo sapiens) (UniProt P04637); test: TOX21_p53_BLA_p3_ratio: Tox21 HCT-116 p53 Agonism Beta-lactamase Assay, Ratio, Phase 3 (AID 2283596)
Sequence of Cellular tumor antigen p53 (Homo sapiens) (P04637 whole entry, looked up): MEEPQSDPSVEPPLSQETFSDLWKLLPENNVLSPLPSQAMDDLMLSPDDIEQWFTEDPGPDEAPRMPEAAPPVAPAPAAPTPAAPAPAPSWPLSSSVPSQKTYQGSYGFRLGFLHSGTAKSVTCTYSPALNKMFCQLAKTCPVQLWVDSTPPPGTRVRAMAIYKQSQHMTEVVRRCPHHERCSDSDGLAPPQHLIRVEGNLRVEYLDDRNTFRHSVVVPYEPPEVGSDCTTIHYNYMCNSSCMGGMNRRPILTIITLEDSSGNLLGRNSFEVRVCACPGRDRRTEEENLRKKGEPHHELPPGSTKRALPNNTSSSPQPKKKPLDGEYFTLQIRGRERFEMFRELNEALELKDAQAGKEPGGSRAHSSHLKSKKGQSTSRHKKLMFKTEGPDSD
Outline: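 Cells were seeded at 4000/well, rested 5 h at 37C, then dosed with DMSO compound solutions (217-fold dilution) for 16 h. CCF4-AM substrate was loaded for 2 h at room temperature, and the 460/530 nm emission ratio was fitted for gain of signal versus DMSO.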

[4] = TOX21_p53_BLA_p4_viability: Viability Assessment in the Tox21 HCT-116 p53 Agonism Beta-lactamase Assay, Phase 4 (AID 2283597);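 further: hits lower the luminescence signal meaning cytotoxicity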
Outline: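 Viability is taken as cellular ATP: after 16 h compound exposure of HCT116 cells and a 2 h room-temperature CCF4-AM substrate step, CellTiter-Glo reagent is added and luminescence is measured 30 min later.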

[5] = biological target: Cellular tumor antigen p53 (Homo sapiens) (UniProt P04637); test: TOX21_p53_BLA_p5_ratio: Tox21 HCT-116 p53 Agonism Beta-lactamase Assay, Ratio, Phase 5 (AID 2283599)
Outline: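 Beta-lactamase reporter ratio (blue 460 nm over green 530 nm, 405 nm excitation) after 2 h CCF4-AM loading, in HCT-116 cells exposed 16 h at 37 C to compounds pinned at 217-fold dilution. Increases relative to DMSO baseline scored.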

[6] = TOX21_p53_BLA_p5_viability: Viability Assessment in the Tox21 HCT-116 p53 Agonism Beta-lactamase Assay, Phase 5 (AID 2283600)
Outline: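 Viability is taken from cellular ATP content, measured by luciferase luminescence in the same wells after the beta-lactamase ratio read. Cells are seeded at 4000 per well and exposed to DMSO-dissolved compounds, diluted 217-fold, for 16 h.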

[7] = biological target: Cellular tumor antigen p53 (Homo sapiens) (UniProt P04637); test: TOX21_p53_BLA_p4_ratio: Tox21 HCT-116 p53 Agonism Beta-lactamase Assay, Ratio, Phase 4 (AID 2283601)
Outline: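 Signal is the blue/green (460nm/530nm) ratio of cleaved versus uncleaved CCF4-AM substrate, read after 2 h substrate loading. Cells were HCT116 carrying the p53-responsive beta-lactamase reporter, dosed 16 h at 37C, 5% CO2; CellTiter-Glo measured in parallel.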

Measured: outcome

COC(C)(C)CCCC(C)C/C=C/C(C)=C/C(=O)OC(C)C (configuration not stated)
inactive: all assays above
